Results reported in PMC4336329 (PLoS ONE, 2015).
Screen size: about 310,000 compounds; about 14,000 (4.5%) showed an effect of 50% or more. Effects have a minus sign here. Shown is part of a subset that was picked to be rich in strong results.

The molecules below were run against human ether-à-go-go-related gene (hERG) potassium channel (human, UniProt Q12809) (assay: primary screen, population patch clamp on CHO cells stably expressing hERG; higher = less effect of the substance).
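Further: peak tail current of the secondary pulse compared with the same well before compound.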

human ether-à-go-go-related gene (hERG) potassium channel, sequence (Q12809 whole entry, looked up): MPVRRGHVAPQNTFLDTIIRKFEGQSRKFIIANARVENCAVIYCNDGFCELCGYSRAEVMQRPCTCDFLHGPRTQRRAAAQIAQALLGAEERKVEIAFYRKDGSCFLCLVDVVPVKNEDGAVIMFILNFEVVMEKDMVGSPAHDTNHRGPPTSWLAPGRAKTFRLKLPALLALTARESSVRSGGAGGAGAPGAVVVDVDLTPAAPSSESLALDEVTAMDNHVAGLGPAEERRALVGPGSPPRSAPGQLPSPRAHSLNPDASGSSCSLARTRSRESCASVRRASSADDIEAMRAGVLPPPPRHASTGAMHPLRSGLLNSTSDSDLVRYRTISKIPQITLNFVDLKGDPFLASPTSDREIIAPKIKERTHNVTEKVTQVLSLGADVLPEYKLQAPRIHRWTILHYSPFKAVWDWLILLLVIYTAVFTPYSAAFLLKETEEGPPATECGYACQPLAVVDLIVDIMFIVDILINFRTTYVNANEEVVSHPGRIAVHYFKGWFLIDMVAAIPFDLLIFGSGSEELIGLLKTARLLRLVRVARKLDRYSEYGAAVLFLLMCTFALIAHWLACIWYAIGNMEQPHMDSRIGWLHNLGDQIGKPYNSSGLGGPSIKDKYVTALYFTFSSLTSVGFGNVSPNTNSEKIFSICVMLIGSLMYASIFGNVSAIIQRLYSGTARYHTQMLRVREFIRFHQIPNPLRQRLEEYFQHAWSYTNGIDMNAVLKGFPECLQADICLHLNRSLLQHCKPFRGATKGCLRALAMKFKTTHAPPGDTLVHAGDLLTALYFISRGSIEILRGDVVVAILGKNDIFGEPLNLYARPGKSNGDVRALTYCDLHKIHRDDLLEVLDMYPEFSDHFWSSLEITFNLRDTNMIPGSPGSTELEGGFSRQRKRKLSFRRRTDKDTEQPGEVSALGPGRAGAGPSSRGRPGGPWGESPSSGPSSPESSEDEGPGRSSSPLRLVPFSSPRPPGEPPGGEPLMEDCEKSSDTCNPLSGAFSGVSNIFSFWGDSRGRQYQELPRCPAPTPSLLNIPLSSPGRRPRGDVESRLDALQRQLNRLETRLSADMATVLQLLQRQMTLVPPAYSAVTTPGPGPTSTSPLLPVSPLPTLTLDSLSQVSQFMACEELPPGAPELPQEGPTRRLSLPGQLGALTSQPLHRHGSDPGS

Row | SMILES | hERG current change (%, negative = inhibition) at 10uM
1 | CC1CCN(CCCCOc2ccccc2-c2ccccc2)CC1.O=C(O)C(=O)O | -72.6%
2 | O=C(O)c1ccc(S(=O)(=O)N2CCCc3ccccc32)cc1 | 19.7%
3 | C[C@]12CC[C@@H]3c4cc(O)c(O)cc4CC[C@H]3[C@@H]1CC[C@@H]2O | 24.1%
4 | CC(C)CN1CCC(=O)N([C@H](CO)Cc2ccccc2)CC1 | 6.64%
5 | COc1ccccc1NC(=O)COn1nnc2ccc(S(=O)(=O)N3CCOCC3)cc21 | 4.92%
6 | O=S(=O)(c1ccccc1Cl)N1CCCC1c1nc(-c2cccc(Cl)c2)no1 (stereo not shown) | -9.49%
7 | O=C(NCCNc1ccccc1[N+](=O)[O-])c1ccccc1F | 4.11%
8 | CCOC(=O)N1CCN(CC(=O)Nc2nc3ccccc3s2)CC1 | -35.5%
9 | CC(C)c1nnc(NC(=O)CCC(=O)NCc2ccccc2Cl)s1 | 11.2%
10 | O=C(NCCN1CCN(Cc2ccccc2)CC1)Nc1cc(Cl)cc(Cl)c1 | -75.2%
11 | CCN(c1ccccc1)S(=O)(=O)c1ccc(C(=O)NCC2(N(C)C)CCCCC2)cc1 | -57.8%
12 | COc1ccccc1N1CCN(CCC(=O)Nc2ccc3c(c2)OCO3)CC1 | -26.7%
13 | O=C(COC(=O)Cc1ccccc1[N+](=O)[O-])NCC1CCCCC1 | 0.647%
14 | COc1ccc2c(c1)c(C(=O)CN1CCC3(CC1)OCCO3)c(C)n2Cc1ccccc1 | -53%
15 | Cc1ccccc1OC(C)C(=O)NCCC1=CCCCC1 (stereo not shown) | -1.85%
16 | COc1ccc(NC(=O)C2C3C=CC4(O3)C2C(=O)N(CCN2CCCCC2)C4C(=O)NC2CCCCC2)cc1 (stereo not shown) | 9.9%
17 | CCC(C)(C)n1nnnc1CN1CCC(n2c(C)nc3cc(C(F)(F)F)ccc32)CC1 | -5.5%
18 | CC1CCN(C(C)C(=O)Nc2cc(S(=O)(=O)N3CCCCC3)ccc2Cl)CC1 (stereo not shown) | -18.3%
19 | CCOc1ccc(CN(C)CC(=O)Nc2cc(C)c(C)cc2[N+](=O)[O-])cc1.CN(C)C=O | 9.36%
20 | CCOC(=O)N1CCN(C(=O)c2cccc(F)c2)CC1 | -17.9%
21 | CCn1cc(C(=O)NCC2CCCO2)c(=O)c2cc(S(=O)(=O)N(C)C3CCCCC3)ccc21 (stereo not shown) | -31.6%
22 | CC(C)(C)OC(=O)N[C@H](Cc1ccccc1)C(=O)N1CCC(C(=O)O)CC1 | 9.08%
23 | Cc1noc(C)c1CC(=O)N1CCCC(C(=O)c2ccc(C(C)(C)C)cc2)C1 (stereo not shown) | -18.8%
24 | COc1ccccc1CCC(=O)Nc1ccc(S(=O)(=O)Nc2cc(C)nc(C)n2)cc1 | 12%
25 | CCN1CCN(CC(O)COCc2cc(OC)c(OC)c(OC)c2)CC1.Cl (stereo not shown) | 22.2%
26 | COc1cc2c(cc1OC)C(c1cccs1)N(C(=O)c1ccncc1)CC2 (stereo not shown) | -66.8%
27 | CC(C)(C)[C@H]1C=C(C(=O)N2CCN(Cc3ccccc3)CC2)O[C@@H](OCc2ccc(CO)cc2)C1 | -38.9%
28 | CN(Cc1cccnc1)Cc1cn(Cc2ccccc2)nc1-c1ccc2c(c1)OCO2 | -11.7%

Row | SMILES | hERG current change (%, negative = inhibition) at 10uM
29 | O=C(Nc1cccnc1)c1cccc(-c2cc3ccccc3oc2=O)c1 | 14.5%
30 | C=C(C)CSc1nnc2n(C)c(=O)c3c4c(sc3n12)CCC4 | -21.6%
31 | CCC(C)c1ccc2oc(-c3ccc(NC(=O)c4ncn[nH]4)cc3)nc2c1 (stereo not shown) | -1.89%
32 | COc1ccc(N(CC(O)Cn2c(C)nc3ccccc32)S(=O)(=O)c2ccccc2)cc1 (stereo not shown) | 4.8%
33 | COc1ccc2[nH]c3c(NCCN4CCCCC4)ncnc3c2c1 | -55.9%
34 | CCN(CC)CCN(C(=O)c1ccc(C(=O)c2ccccc2)cc1)c1nc2c(OC)cccc2s1.Cl | -68%
35 | CCOC(=O)N1CCN(C(=O)CCc2c(C)nc3nc(C)nn3c2C)CC1 | -22%
36 | N#Cc1c(N)nc2c(c1N)CC(COc1ccccc1)O2 (stereo not shown) | -6.98%
37 | O=C(N/N=C/c1ccc([N+](=O)[O-])o1)c1cc(-c2ccncc2)nc2ccccc12 | -62.9%
38 | COc1ccccc1NC(=O)Nc1ncccc1C | -1.09%
39 | O=S1(=O)CCN(OCc2ccc(F)cc2Cl)CC1 | 34.4%
40 | N=c1c(C(=O)NC2CCCC2)cc2c(=O)n3ccccc3nc2n1CC1CCCO1 (stereo not shown) | -83.7%
41 | CCCN1CCC(=O)N([C@H](CSc2ccccc2)CC(C)C)CC1 | -66.4%
42 | Br.Oc1ccc(C2CNCCc3c2cc(O)c(O)c3Cl)cc1 (stereo not shown) | -3.12%
43 | CCN(CC(=O)NCc1cccs1)C(=O)c1cc(S(=O)(=O)N2CCCCC2)ccc1Cl | -40.2%
44 | Cc1cccc(C(=O)N2CCCN(C(=O)c3cccc(C)c3)CC2)c1 | -0.26%
45 | O=C(NCC1CCCO1)c1cccc(NC(=O)c2ccco2)c1 (stereo not shown) | 0.813%
46 | CC(NC(=O)c1cc([N+](=O)[O-])cc([N+](=O)[O-])c1)C1CC2CCC1C2 (stereo not shown) | -7.55%
47 | Cc1cccc(C)c1NC(=O)CN1CCN(CC(=O)c2cc(C)n(C3CC3)c2C)CC1 | -12.4%
48 | O=C(NC(NC1CCS(=O)(=O)C1)C(Cl)(Cl)Cl)c1cccc(Cl)c1 (stereo not shown) | -7.37%
49 | O=C(Nc1ccccc1)c1cccn(Cc2ccccc2)c1=O | 13.7%
50 | Cc1cc(=O)oc2cc(OCC(=O)NCCCn3ccnc3)ccc12 | 7.58%
51 | O=C(O)C1CC(=O)N(c2ccc(Br)cc2)C1 (stereo not shown) | 4.94%
52 | OC(CN=c1sc2ccccc2n1CC(O)COc1ccccc1)COc1ccccc1 (stereo not shown) | -1.46%
53 | CCOC(=O)CNc1c(-c2ccc(OC)cc2)nc2ccc(Cl)cn12 | -73.5%
54 | CCCC[C@H](CN[C@@H](CNC)[C@H](C)CC)NCCC12CCC(CC1)C2 | 10.4%
55 | N=c1c(S(=O)(=O)c2ccc(Cl)cc2)cc2c(=O)n3ccccc3nc2n1CCc1ccccc1 | 4.68%
